The nature of test [1]: qHTS assay to identify small molecule agonists of the sonic hedgehog signaling (Shh) pathway (AID 1259368).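 Also: NIH/3T3-derived 3T3Gli1-Luc cells carrying a stable Gli1-driven firefly luciferase reporter; series mostly up to about 92 µM; nearly all actives have a fitted effect of over 15% in size.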 Put shortly: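 Stable NIH/3T3 Gli1-Luc reporter clone; 24 hr cpd exposure after a 4 hr settling period; luminescence endpoint.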
For orientation: qHTS replaces the single test concentration by a dilution series.

A short description of test [2]: qHTS assay to identify small molecule antagonists of the sonic hedgehog signaling (Shh) pathway (AID 1259369). Also: nearly all actives have a fitted effect of over 45% in size. Also: potency is read from the fitted curve at half-maximal effect. Summed up: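 Gli1 transcriptional reporter (firefly Luc) in NIH/3T3 background, conditioned-medium activated. 24hr exposure, luminescence endpoint.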
In test [3] the target is Estrogen receptor beta (Homo sapiens) (UniProt Q92731). Kind of test: qHTS assay to identify small molecule agonists of the estrogen receptor beta (ER-beta) signaling pathway (AID 1259377; active = well fitted activation curve with a large enough effect in the signal ratio in the repeat runs, not every such curve was filed as active; the % refers to the signal ratio). Summed up:
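A UAS-controlled beta-lactamase reporter in ER-beta-UAS-bla HEK293T cells reports receptor activation. Compounds act for 16 hr at 37C in 2% charcoal-stripped serum, and a FRET substrate is read by fluorescence after 2 hours.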

Test [4] has the same target. As to the kind of experiment: qHTS assay to identify small molecule antagonists of the estrogen receptor beta (ER-beta) signaling pathway (AID 1259378; active = well fitted inhibition curve with a large enough effect in the signal ratio in the repeat runs, not every such curve was filed as active; the % refers to the signal ratio). Summed up: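 Antagonist mode: compounds added to beta-lactamase reporter HEK293T ER-beta-UAS cells stimulated with E2 (1nM final), 16 hr at 37C. LiveBLAzer B/G FRET substrate, 2 hours room temperature, fluorescence read-out.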

A short description of test [5]: qHTS assay to identify small molecule agonists of the androgen receptor (AR) signaling pathway in the presence of an antagonist - cell viability counter screen (AID 1259379; active = well fitted curve in the direction sought with a large enough effect in the repeat runs; an effect the other way counts as inactive or inconclusive; also: nearly all actives have a fitted effect of over 25% in size; also: potency is read from the fitted curve at half-maximal effect;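 as to activity change, negative = cytotoxicity: MDA-kb2 human breast cancer cells carrying an MMTV luciferase reporter; series mostly up to about 92 µM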). Put shortly: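 Counter screen for cell viability run in parallel with the AR agonist-mode luciferase assay. MDA-kb2 cells were co-treated with nilutamide (3.0uM final) and compounds, then incubated 16 hr at 37C, and CellTiter-Fluor fluorescence was measured.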

Test [6] in a line: qHTS assay to identify small molecule agonists of the estrogen receptor beta (ER-beta) signaling pathway - cell viability counter screen (AID 1259380; active = well fitted curve in the direction sought with a large enough effect in the repeat runs; an effect the other way counts as inactive or inconclusive; also: nearly all actives have a fitted effect of over 30% in size). Put shortly: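 In this qHTS counter screen, HEK293T cells carrying an ER-beta/UAS beta-lactamase reporter, grown in 2% charcoal-stripped FBS, received compound for 16 hr; ATP-based CellTiter-Glo luminescence was then read after 30 min at room temperature.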

Test [7] in a line: qHTS assay to identify small molecule antagonists of the estrogen receptor beta (ER-beta) signaling pathway - cell viability counter screen (AID 1259382; active = well fitted curve in the direction sought with a large enough effect in the repeat runs; an effect the other way counts as inactive or inconclusive;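 also: HEK293T cells carrying ER-beta-UAS-bla reporter stimulated with estradiol; series mostly up to about 92 µM; nearly all actives have a fitted effect of over 55% in size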). Summed up: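 HEK293T ER-beta-UAS-bla, 2% charcoal-stripped FBS; compounds + 1nM E2 16 hr 37C; CellTiter-Glo luminescence, 30 min RT.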
Test [8] addresses Estrogen receptor (Homo sapiens) (UniProt P03372). As to the kind of experiment: qHTS assay to identify small molecule agonists of the estrogen receptor alpha (ER-alpha) signaling pathway in the presence of an antagonist (AID 1259383). Also: top concentration of the series differs between compounds; nearly all actives have a fitted effect of over 15% in size. Summed up:
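ER-alpha agonism measured under antagonist challenge: 10.0nM ICI-182,780 (final) plus compound, 15 concentrations, 22hr, VM7Luc4E2 ERE-luciferase cells. Read by luminescence.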

Test [9] in a line: qHTS assay to identify small molecule agonists or antagonists of the thyroid stimulating hormone receptor (TSHR) signaling pathway - wild type cell line counter screen (AID 1259384). Summed up: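 Counter screen in untransfected Hek293: compounds (15-point titration, triplicate) plus phosphodiesterase inhibitor Ro20-1724 added after 18 h plating; 30 min RT. Intracellular cAMP via competitive d2/cryptate immunoassay, 1 h incubation.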

Test [10] addresses Androgen receptor (Homo sapiens) (UniProt P10275). Kind of test: qHTS assay to identify small molecule agonists of the androgen receptor (AR) signaling pathway in the presence of an antagonist (AID 1259381). Also: nearly all actives have a fitted effect of over 15% in size. Put shortly: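 AR antagonist background: nilutamide 3.0uM final. Cell line: MDA-kb2, MMTV-driven luciferase, responsive to both AR and GR. Exposure 16hr, 37C, no CO2; ONE-Glo luminescence.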

SMILES strings stand for the structures. Unmarked numbers belong to inactive results. Records with an inconclusive call do not appear. Activity calls are given as the source filed them. Unless noted, calls follow the shape of the full dose curve.
% is scaled to controls: 0 for no effect and ±100 for the full control effect.

Chain of Estrogen receptor beta (Homo sapiens) (Q92731 whole entry, looked up): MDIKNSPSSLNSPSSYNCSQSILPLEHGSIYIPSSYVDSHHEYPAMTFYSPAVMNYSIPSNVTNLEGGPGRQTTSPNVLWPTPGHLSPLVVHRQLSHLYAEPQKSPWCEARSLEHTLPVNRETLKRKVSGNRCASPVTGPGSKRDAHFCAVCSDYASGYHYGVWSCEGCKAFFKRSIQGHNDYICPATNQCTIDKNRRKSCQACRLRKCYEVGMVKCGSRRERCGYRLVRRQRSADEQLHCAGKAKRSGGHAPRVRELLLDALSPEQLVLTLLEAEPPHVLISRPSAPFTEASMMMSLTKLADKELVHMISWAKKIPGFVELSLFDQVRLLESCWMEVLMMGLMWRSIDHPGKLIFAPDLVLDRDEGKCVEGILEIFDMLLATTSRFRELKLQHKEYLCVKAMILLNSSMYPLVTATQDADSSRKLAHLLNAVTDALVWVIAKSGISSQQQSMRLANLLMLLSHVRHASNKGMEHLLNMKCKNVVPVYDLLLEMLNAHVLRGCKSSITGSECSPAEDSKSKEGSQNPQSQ
Chain of Androgen receptor (Homo sapiens) (P10275 whole entry, looked up): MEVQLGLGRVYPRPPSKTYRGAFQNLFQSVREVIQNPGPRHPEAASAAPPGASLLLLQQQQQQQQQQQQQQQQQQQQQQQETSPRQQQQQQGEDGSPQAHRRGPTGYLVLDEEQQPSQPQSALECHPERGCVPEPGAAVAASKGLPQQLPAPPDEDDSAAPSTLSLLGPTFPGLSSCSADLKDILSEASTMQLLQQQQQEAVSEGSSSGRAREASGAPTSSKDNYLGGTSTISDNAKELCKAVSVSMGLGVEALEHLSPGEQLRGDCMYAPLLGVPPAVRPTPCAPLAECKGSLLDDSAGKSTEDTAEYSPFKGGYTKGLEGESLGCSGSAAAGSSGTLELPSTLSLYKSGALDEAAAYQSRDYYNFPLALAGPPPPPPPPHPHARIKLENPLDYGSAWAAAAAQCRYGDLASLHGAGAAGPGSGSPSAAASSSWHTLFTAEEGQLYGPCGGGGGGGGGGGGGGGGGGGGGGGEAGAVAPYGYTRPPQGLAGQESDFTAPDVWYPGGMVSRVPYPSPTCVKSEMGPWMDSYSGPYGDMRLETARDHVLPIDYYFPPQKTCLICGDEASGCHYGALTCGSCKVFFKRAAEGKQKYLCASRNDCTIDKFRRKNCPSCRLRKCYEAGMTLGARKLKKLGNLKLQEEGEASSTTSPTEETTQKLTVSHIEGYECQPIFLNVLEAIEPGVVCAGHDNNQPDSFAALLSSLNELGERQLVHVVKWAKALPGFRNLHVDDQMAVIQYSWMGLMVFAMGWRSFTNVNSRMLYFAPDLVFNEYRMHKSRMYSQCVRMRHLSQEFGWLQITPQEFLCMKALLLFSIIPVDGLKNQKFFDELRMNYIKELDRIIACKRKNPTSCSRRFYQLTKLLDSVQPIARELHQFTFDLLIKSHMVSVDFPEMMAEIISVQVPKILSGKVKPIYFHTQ
Chain of Estrogen receptor (Homo sapiens) (P03372 whole entry, looked up): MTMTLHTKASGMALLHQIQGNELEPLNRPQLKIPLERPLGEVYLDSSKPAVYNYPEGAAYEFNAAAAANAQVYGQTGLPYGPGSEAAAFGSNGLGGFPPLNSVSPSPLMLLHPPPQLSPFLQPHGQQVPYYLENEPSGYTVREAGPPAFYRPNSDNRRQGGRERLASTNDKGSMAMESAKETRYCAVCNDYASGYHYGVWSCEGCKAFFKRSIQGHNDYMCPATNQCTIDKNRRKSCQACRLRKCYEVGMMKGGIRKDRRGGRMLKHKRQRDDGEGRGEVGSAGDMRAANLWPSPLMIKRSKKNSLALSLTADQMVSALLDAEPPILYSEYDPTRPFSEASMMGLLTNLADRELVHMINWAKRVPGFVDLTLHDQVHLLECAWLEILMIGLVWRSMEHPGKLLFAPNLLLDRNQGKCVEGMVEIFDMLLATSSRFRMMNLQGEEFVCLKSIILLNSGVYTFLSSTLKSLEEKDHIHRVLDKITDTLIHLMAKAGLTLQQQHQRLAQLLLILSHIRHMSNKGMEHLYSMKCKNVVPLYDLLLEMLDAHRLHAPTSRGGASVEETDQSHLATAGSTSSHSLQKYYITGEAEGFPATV

As for `C/C(=C(\CCO)SS/C(CCO)=C(\C)N(C=O)Cc1cnc(C)nc1N)N(C=O)Cc1cnc(C)nc1N`, the Potency entry in test [1], in test [2], in test [3], in test [4], in test [5] and in test [6] was “inactive” each time. Further, the Potency entry in [7] and in test [8] was “inactive” throughout. The result in test [9] was inactive.
Take `CC(C)=CCC[C@H](C)CCO`: the Potency entry in [1], in test [2], in test [3], in [4], in test [5] and in [6] was “inactive” throughout. Further, the Potency result in test [7] and in test [8] was “inactive” each time.
For the compound `CCOC(C)OCC`, the Potency result in test [1], in test [2], in test [3], in test [4], in [5] and in test [6] was “inactive” throughout.
As to `O=C(O)c1ccc(O)c(O)c1`, the Potency result in test [1], in [2], in [3], in [4], in [5] and in test [6] was “inactive” throughout. For the same compound, the Potency result in test [10], in test [7] and in test [8] was “inactive” each time. For the same compound, the compound was called inactive in test [9].
Regarding `CC(C)CCCCCCCOC(=O)c1ccc(C(=O)OCCCCCCCC(C)C)c(C(=O)OCCCCCCCC(C)C)c1`, the Potency result in test [1], in test [3], in test [4], in test [5], in test [6] and in [7] was “inactive” throughout. Also, in test [2], the Potency was 4.78 µM (active).
Turning to `CC(C)(O)C(=O)O`, the Potency result in test [1], in test [2], in test [3], in test [4], in test [5] and in test [6] was “inactive” throughout. Besides, the Potency result in [7] was “inactive”.
In the case of `CCOC(=O)CC(O)(CC(=O)OCC)C(=O)OCC`, the Potency result in test [1], in [3], in test [4], in test [5], in [6] and in [7] was “inactive” in each case. The Potency entry in test [8] was “inactive”. For the same compound, the Potency in [2] is 68.6 µM (active). The outcome in [9] was inactive.
In the case of `CCOc1ccc2c(c1)C(C)CC(C)(C)N2` (stereo not drawn), the Potency result in test [1], in [2], in [3], in test [4], in test [5] and in test [6] was “inactive” in each case. In test [10], the Potency entry is “inactive”. The compound was classed as inactive in test [9].
Consider `O=C(O)c1cc(C(=O)O)c(C(=O)O)cc1C(=O)O`, for which the Potency result in test [1], in test [2], in test [3], in test [4], in test [5] and in [6] was “inactive” each time. The Potency result in [10] and in [8] was “inactive” in each case.
Take `Cc1c(Cl)cccc1[N+](=O)[O-]`: the Potency result in [1], in [2], in test [3], in [4], in test [5] and in test [6] was “inactive” each time. In addition, the Potency entry in [7] is “inactive”.
For `O=C(OC1C[C@H]2CC[C@@H](C1)[N+]21CCCC1)C(O)(c1ccccc1)c1ccccc1` (stereo partly drawn), the Potency result in test [1], in test [2], in [3], in [4], in [5] and in test [6] was “inactive” throughout. Moreover, the Potency entry in test [10] and in test [7] was “inactive” throughout. For the same compound, the compound was classed as inactive in test [9].
`CC(O)CN` (stereo not drawn): the Potency entry in [1], in test [2], in test [3], in test [4], in test [5] and in [6] was “inactive” in each case. For the same compound, the Potency result in [7] and in test [8] was “inactive” each time.
As for `CC1(C)CC(=O)CC(C)(C)N1`, the Potency result in test [1], in test [2], in test [3], in test [4], in [5] and in test [6] was “inactive” throughout. In addition, the Potency result in test [7] and in test [8] was “inactive” throughout. Moreover, in test [9], the call was inactive.
Regarding `O=C1C=CCCC1`, the Potency result in [1], in test [2], in test [3], in test [4], in [5] and in [6] was “inactive” each time. In addition, the Potency entry in test [7] and in [8] was “inactive” throughout. The compound was classed as inactive in [9].
As for `CCC(CC)C(=O)O`, the Potency result in test [1], in test [2], in test [3], in test [4], in test [5] and in test [6] was “inactive” each time. Further, the Potency result in test [7] and in test [8] was “inactive” throughout.
As to `CCC(=O)O[C@@H]1C[C@H]2CC[C@]1(C)C2(C)C`, the Potency result in test [1], in test [2], in test [3], in [4], in [5] and in [6] was “inactive” throughout. Moreover, in test [7], the Potency result was “inactive”.
In the case of `CCCOC(C)=O`, the Potency entry in test [1], in test [2], in test [3], in test [4], in test [5] and in test [6] was “inactive” throughout. In addition, the Potency entry in [10], in test [7] and in test [8] was “inactive” in each case. For the same compound, in test [9], the result was inactive.
As for `O=C(c1ccco1)N1CCNCC1`, the Potency result in [1], in [2], in test [3], in test [4], in test [5] and in test [6] was “inactive” in each case. Moreover, the Potency result in test [10], in [7] and in test [8] was “inactive” each time. Also, in test [9], the outcome was inactive.
Take `Clc1nc2ccccc2nc1Cl`: the Potency entry in [1], in [2], in [3], in test [4], in [6] and in test [7] was “inactive” each time. Also, the Potency entry in [8] is “inactive”. Further, the Potency in [5] is 24.6 µM (active). In test [9], the call was inactive.
As to `Cc1c(N=C=O)cccc1N=C=O`, the Potency entry in test [1], in test [2], in test [3], in test [4], in test [5] and in test [6] was “inactive” each time. Also, the Potency result in [10], in test [7] and in [8] was “inactive” in each case.
For `COc1ccc(/C(C)=C/C(=O)O)c(OC)c1`, the Potency result in [1], in test [2], in test [3], in test [4], in test [5] and in [6] was “inactive” each time. In addition, the Potency result in test [7] and in test [8] was “inactive” each time. Besides, the result in test [9] was inactive.
`CCCCCCCCCCCCCCCCCCCl`: the activity change in [1] was 0.949% [at 8.39 µM, active compounds read high]. The activity change, negative = inhibition in [2] was -7.01% [at 8.39 µM]. Moreover, the activation in [3] was -3.3% [at 8.39 µM]; in [8] it was 0.705% [at 8.39 µM]. Moreover, in [4], the activity, negative = inhibition was 21.3% [at 8.39 µM]. The activity change, negative = cytotoxicity in test [5] was 1.57% [at 8.39 µM]; in test [6], 2.61% [at 8.39 µM]; in test [7], -0.0396% [at 8.39 µM]. Also, the cAMP activity change in test [9] is -0.012% [at 8.39 µM].
Take `Cc1cc(N)n(-c2ccccc2)n1`: the Potency result in [1], in test [2], in test [3], in [4], in test [5] and in test [6] was “inactive” throughout. Further, the Potency entry in [7] and in test [8] was “inactive” throughout. Besides, the outcome in test [9] was inactive.
As to `O=Cc1ccc(Cl)c([N+](=O)[O-])c1`, the Potency entry in test [1], in [2], in [3], in test [4], in test [5] and in test [6] was “inactive” each time. Further, the Potency result in [7] and in test [8] was “inactive” in each case. In test [9], the compound was called inactive.

The values above are taken from PubChem BioAssay (Tox21).
